PubChem BioAssay AID1458 (National Center for Advancing Translational Sciences (NCATS), 2008)
“And” between values parts separate entries of the source, which are not always exact repeats. Equal entries are not always repeated. About 5,900 (2.8%) of roughly 210,000 compounds were called active. Inconclusive results (about 5%) are left out. This is one part of a sample in which actives are shown more often than they occur. Calls come from the whole dose curve; as a rule, active = well fitted activation curve with a large enough effect; inconclusive = small, poorly fitted or top-dose-only effect; inactive = no such curve, though single readings can be large or run the other way.

assay: qHTS Assay for Enhancers of SMN2 Splice Variant Expression; conditions: HEK293 SMN2-luciferase splicing reporter, luminescence, 30-36 h; series mostly up to 46.1 µM; note: nearly all actives have a fitted effect of over 55% in size; for Activity change, positive = activation: % of control where 0% means no effect
Summary of the method: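 HEK293 cells carry an SMN2 minigene-luciferase reporter in which exon 7 inclusion puts luciferase in frame. Cells were seeded at 2000 cells/well, attached for 10-12 hours, then exposed to compounds for 30-36 hours at 37C before ONE-Glo luminescence.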
Potency is the fitted concentration of half-maximal effect.

Potency, active:
CCCOc1ccccc1-c1nc(SCCC(=O)O)n[nH]1 7.08 µM
CC(C)c1ccc(Nc2nnc(SCC(=O)c3nnc(-c4ccccc4)o3)s2)cc1 10 µM
Cc1ccc(-n2ncc3c(Nc4cccc(C(=O)O)c4)ncnc32)cc1 14.1 µM and 11.2 µM
COc1c(C)c2c(c(O)c1C/C=C(\C)CCC(=O)O)C(=O)OC2 501 nM and 631 nM and 398 nM
COc1ccc(/C=N/Nc2nc3ccccc3o2)cc1OC 6.31 µM
O=C(CSc1cccc[n+]1[O-])c1ccc(-c2ccccc2)cc1 12.6 µM
CCOC(=O)c1c(C)[nH]c(C2=NNC(=NC(C)COC)SC2)c1C (configuration not stated) 3.16 µM
C/C(=N\Nc1ncc(Cl)cc1Cl)c1cccs1 11.2 µM
CCSc1nnc(NC(=O)c2ccc(C)cc2)s1 14.1 µM
Cc1ccc(N)cc1-n1c(C)ccc1C 28.2 µM
Cc1cc(-c2csc(N)n2)c(C)n1-c1ccccc1 12.6 µM
COc1ccc(/C=C/C(=O)Nc2ccc(C34CC5CC(CC(O)(C5)C3)C4)cc2)cc1OC 12.6 µM
Cc1nc2cc(NCc3cccs3)ccc2n1C 7.94 µM
Cc1c(N=Nc2ccc(N(C)C)cc2)c(=O)n(-c2ccccc2)n1C 10 µM

Potency, inactive:
COc1ccc(NC(=O)c2ccco2)cc1NC(=O)c1ccc(C#N)cc1F
CCOc1ccc(-n2c(C)nc3c(cnn3-c3ccc(C)cc3)c2=O)cc1
CCOC(=O)c1cc2c(=O)n3ccccc3nc2n(CC2CCCO2)c1=NC(=O)c1ccccc1Br (configuration not stated)
CO[C@@]12[C@@H](COC(N)=O)C3=C(C(=O)C(C)=C(N)C3=O)N1C[C@@H]1N[C@@H]12
COc1cccc(-c2nc(CS(=O)(=O)CC(=O)NCCc3ccc(OC)c(OC)c3)c(C)o2)c1
CCc1ccc(NC(=O)N2CCN(c3ccccc3)CC2)cc1
Cc1ccccc1NC(=O)Cn1c(=O)n(CCc2ccccc2)c(=O)c2ccccc21
CCCN(CCC)C(=O)C(Cc1ccccc1)NS(=O)(=O)c1ccc2c(c1)c(=O)n(C)c(=O)n2C (configuration not stated)
COc1ccc(NC(=O)CCN2CCN(CCO)CC2)cc1
O=C(Cn1c(COc2ccccc2)nc2ccccc21)Nc1cc(Cl)c(Cl)cc1Cl
CCOc1ccc(C(=O)/C=C/c2cn(CC(O)CN3CCCCCC3)c3ccccc23)cc1 (configuration not stated)
O=C(c1ccc2c(c1)N(Cc1ccccc1)C(=O)c1ccccc1S2(=O)=O)N1CCCC1
COc1ccc(S(=O)(=O)c2c(Nc3cccc(Cl)c3)sc(C(=O)c3ccccc3)c2N)cc1
CC(NC(=O)c1cc(-c2ccccc2)on1)c1ccccc1 (configuration not stated)
Oc1ccccc1-c1nc2ccc(Cl)cn2c1Nc1ccc2c(c1)OCCO2
COc1ccccc1-c1cc2nc(C)c(CCC(=O)O)c(C)n2n1
Cn1c(CC(=O)Nc2ccccc2)nnc1SCC(=O)c1ccccc1
c1cnn(-c2cc(N3CCOCC3)ncn2)c1
Cc1ccc2oc(=O)c3cnn(CC(=O)NCc4ccccc4Cl)c3c2c1
COC(=O)c1ccccc1NC(=O)c1ccc(COc2ccccc2Cl)o1
CCc1cc(C(c2ccccc2OC)N2CCOCC2)c(NC(=O)c2ccccc2)s1 (configuration not stated)
COc1ccccc1CNC(=O)CCCCn1c(=O)c2ccccc2n(CC(=O)Nc2cc(Cl)ccc2C)c1=O
O=C(Nc1cccc(NC(=O)c2ccco2)c1)c1cnccn1
COc1cccc(CNC(=O)C(NS(=O)(=O)c2ccc3nc(C)sc3c2)C(C)C)c1 (configuration not stated)
COc1ccc(CCNC(=O)Cn2c(=O)n(-c3ccccc3)c(=O)c3c(C)c(C)sc32)cc1OC
c1ccc(-c2ccccc2OCCN2CCCCC2)cc1
Cn1c(=O)c2c(nc(NCCc3ccccc3)n2Cc2ccccc2Br)n(C)c1=O
Cc1noc(NS(=O)(=O)c2ccc(N/C=C/C(=O)c3ccccc3)cc2)c1C
CCOC(=O)c1ccc(NC2Nc3cc(C)nn3S2)cc1 (configuration not stated)
CCc1nn(CCCC(=O)NCc2ccccc2OC)c(=O)c2cc3occc3n12
COc1cc(OC)cc(-c2nc(=S)n3ccsc3n2)c1
NC(=S)N/N=C/c1ccc([N+](=O)[O-])cc1
Cc1ccc(C(=O)Cn2cccn2)cc1
O=C(COc1ccccc1)N1CCc2ccccc2C1
Nn1c(SCC(=O)Nc2nccs2)nncc1=O
Cc1c(C=O)n(C)n(-c2ccccc2)c1=O
Cc1ccc(-c2nc(CS(=O)(=O)CC(=O)NCc3ccccc3Cl)c(C)o2)cc1
S=C(NCc1ccc2c(c1)OCO2)NCc1ccco1
Cc1ccc(OCCn2c(CNc3ccccc3C)nc3ccccc32)cc1
Cc1ccc(-c2nnc(-c3ccc(NC(=O)c4cccs4)cc3)o2)cc1
CC(C)Cn1c(-c2ccc(S(=O)(=O)N3CCOCC3)cc2)csc1=Nc1cc(Cl)ccc1Cl
CC(C)C12CN3CC(C(C)C)(CN(C1)C3c1ccc(OCc3ccccc3)cc1)C2=O (configuration not stated)
COc1ccc(N2CCN(C(=O)c3cn(C)c4ccc(S(=O)(=O)N5CCOCC5)cc4c3=O)CC2)cc1
O=C(/C=C\c1cn(-c2ccccc2)nc1-c1cccs1)N1CCOCC1
Cc1ccc(S(=O)(=O)NCC(=O)N(CC(=O)NC(C)(C)C)Cc2cccs2)cc1
COc1ccc(C(=O)Nc2ccc(S(=O)(=O)NC(C)C)cc2)cc1
COc1ccc(C(F)(F)F)cc1NC(=O)c1sc2nc(-c3cccs3)ccc2c1N
COc1ccc(CCNC(=O)c2cn(C)c3ccc(S(=O)(=O)N(C)C4CCCCC4)cc3c2=O)cc1OC
COCCNC(=O)C(c1ccc(C)o1)N(Cc1ccccc1)C(=O)Cn1nnc2ccccc21 (configuration not stated)
CCOCCCNC(=O)c1cn(CC)c2ccc(S(=O)(=O)N3CCc4ccccc4C3)cc2c1=O
N#Cc1ccc(CSc2nnc3ccccn23)cc1
O=C(CCn1c(SCC(=O)c2ccccc2)nc2ccccc2c1=O)NCc1ccc(F)cc1

Activity change, positive = activation, inactive:
COc1ccc(-c2nc3c(c4c2C[C@H](c2ccccc2)OC4)CN(S(=O)(=O)c2c(C)noc2C)CC3)c(C)c1 -6.74% [at 9.22 µM]
